# Laboratory results from PubChem BioAssay AID1578 (Sanford-Burnham Center for Chemical Genomics, 2009).
# In all, about 290,000 compounds went through this assay and about 3,000 (1%) were called active. For the sample, actives were picked, then their nearest neighbours and some compounds at random. Unmarked numbers belong to inactive results. No stated cut-off is given here; in the data, active means inhibition mostly above about 36% (no sharp cut-off); inactive means mostly below about 34%.
# Test: NOD1 signaling inhibitors, primary screen, cell-based, luminescence, uHTS (AID 1578);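 further: HEK-293T reporter cells stimulated with the NOD1 agonist gamma-tri-DAP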
# Conditions: NOD1-driven NF-kB luciferase reporter cells, at 4 µM, stronger effect = higher value
row,Structure (SMILES),inhibition
1,C=CCn1c(=O)c2c(nc3n2CCS3)n(C)c1=O,5.1%
2,N=c1oc2ccc(Cl)cc2cc1C(=O)Nc1ccc(F)cc1,-7.8%
3,CC1CN(C(=O)CCNC(=O)c2ccc(Cl)cc2)CC(C)O1 (stereo unspecified),-15.6%
4,O=C1NCCc2c1[nH]c1c(Cl)ccc(Cl)c21,79.2% (active)
5,CCOC(=O)c1cnc(Nc2nc3ccccc3o2)nc1CSC(=S)N(CC)CC,-23%
6,COc1ccc(N=Cc2cc(Cc3ccccc3Cl)cc([N+](=O)[O-])c2O)cc1OC,62.4% (active)
7,COc1ccccc1C(=O)Nc1cccnc1,-35.2%
8,CCOc1ccc(N(C)c2ccc(/C=C3/SC(=S)NC3=O)cc2)cc1,43.6%
9,Oc1c(Br)cc(/C=N/n2c(-c3ccccc3)n[nH]c2=S)c(O)c1Br,28.5%
10,COc1ccc(NS(=O)(=O)c2ccc(-c3coc(C)n3)cc2)cc1,5.2%
11,O=C(NCCOc1ccc(Cl)cc1)c1ccc2ccccc2n1,-22.8%
12,CCn1c(SCC(=O)Nc2nc(C)c(C)s2)nnc1-c1ccco1,4.8%
13,Cc1ccc(-c2nc(CSCC(=O)NC3CCN(Cc4ccccc4)CC3)c(C)o2)cc1,16%
14,CC(C)Oc1cccc(C(=O)C2CCCN(Cc3ccc4nonc4c3)C2)c1 (stereo unspecified),55.2% (active)
15,CC1CC(C)CN(Cc2nc(N)nc(Nc3ccc4ccccc4c3)n2)C1 (stereo unspecified),-11.4%
16,Cc1cc(/C=C2\SC(=Nc3ccc(F)cc3)NC2=O)c(C)n1-c1ccc(S(N)(=O)=O)cc1,-10.7%
17,COc1ccc(-c2nc(C#N)c(N3CCN(c4cccc(Cl)c4)CC3)o2)cc1OC,5.2%
18,CC(C)c1nc2sc3c(NCc4ccco4)ncnc3c2c2c1COC(C)(C)C2,64% (active)
19,O=C(Nc1cccc(NC(=O)c2cccs2)c1)c1ccc(Br)o1,-17.2%
20,COc1ccccc1C(=O)NC(=S)Nc1ccc2[nH]c(=O)[nH]c2c1,-36.5%
21,O=C(O)C1Nc2c(cccc2C(F)(F)F)C2C=CCC12 (stereo unspecified),-8.8%
22,O=C(CC1C(=O)NCCN1Cc1cccc(F)c1)NC1CCC1 (stereo unspecified),-28.3%
23,C(=N\n1cnnc1)/C1CCCCC1,-17.3%
24,CC(C)C1Nc2ccc(C(=O)NC3CCCCC3)cc2NC1=O (stereo unspecified),-43.7%

row,Structure (SMILES),inhibition
1,Clc1cccc(-c2nn3c(-c4ccncc4)nnc3s2)c1,-14%
2,CCOc1cccc(CNc2ccc(O)cc2)c1OCc1ccc(Cl)cc1,22.1%
3,Cc1oc(S(=O)(=O)N2CCOCC2)cc1C(=O)Nc1ccc(Cl)cc1,0.4%
4,O=C(Cc1cccs1)NNC(=S)NCc1ccco1,-26.1%
5,O=C(NNC(=O)c1ccccc1C(F)(F)F)c1csc(N2CCOCC2)n1,-87.8%
6,N#Cc1nc(Cc2ccccc2)oc1NCc1ccccc1,-5.9%
7,COCCN(Cc1cc2cc3c(cc2nc1Cl)OCO3)C(C)=O,6.5%
8,CCCCC(=O)N/N=C(/C)C1=C(C)C(C)(C)OC1=O,-20.4%
9,Cc1cc(C2=NNC(=NC3CC3)SC2)c(C)n1-c1c(C)n(C)n(-c2ccccc2)c1=O,-12.6%
10,O=C(CCl)N(Cc1cccc([N+](=O)[O-])c1)c1cccc(Cl)c1,101% (active)
11,CCOC(=O)CSC1=NN2CCS(=O)(=O)N=C2S1,-12.9%
12,Cn1ccs/c1=N\C(=O)Nc1ccccc1,-7.2%
13,CC(=O)OCC(=O)Nc1cc(S(=O)(=O)N2CCCCCC2)ccc1Cl,-22.1%
14,Cc1noc(C)c1C(=O)OCC(=O)c1c[nH]c2ccccc12,-6.2%
15,O=C(CCS(=O)(=O)c1ccccc1)Nc1ccccc1N1CCOCC1,-9%
16,O=C(N/C(=C/c1ccc(Br)cc1)C(=O)N1CCCC1=O)c1ccco1,63.5% (active)
17,CC(C)Cc1ccc(C(C)C(=N)N)cc1 (stereo unspecified),43% (active)
18,COc1cc(/C=N/Nc2snc(SC)c2C#N)cc(OC)c1OC,68.9% (active)
19,Cn1c(-c2ccc(F)cc2)cnc1SCC(=O)N1CCCCC1,-31.8%
20,O=S(=O)(NCC1CCCO1)c1ccc(-c2ccc(Cl)cc2)cc1 (stereo unspecified),9.5%
21,CC(=O)Nc1ccc(NC(=O)[C@@H](NC(=O)N2C[C@H]3C[C@@H](C2)c2cccc(=O)n2C3)C(C)C)cc1,-3.2%
22,CN1C(=S)SC(/[N+]([O-])=C\c2ccc(Cl)cc2)C1(C)C (stereo unspecified),84.4% (active)
23,N#Cc1nc(Cc2ccccc2)oc1NCc1cccnc1,-33.9%
24,N#C/C(=C\c1ccc([N+](=O)[O-])cc1)c1nc(C2CC2)cs1,-14.9%

row,Structure (SMILES),inhibition
1,CCOC(=O)c1cnc(SCC(=O)Nc2ccc(N3CCOCC3)cc2)nc1N,-15%
2,CN(C)c1nc(/C=C(\C#N)C(N)=O)c(Cl)n1-c1ccc(F)cc1,-6.6%
3,Cc1ccc(NC(=O)CSc2nnc(C)n2CC2CCCO2)cc1 (stereo unspecified),-27.7%
4,Nc1nc(Nc2ccc(Cl)cc2)nc2ccccc12,24.4%
5,O=C(/C=C/Nc1ccc(Br)cc1F)c1ccco1,53.7% (active)
6,COc1ccc(Oc2cnc3ccccc3n2)cc1,60.3% (active)
7,COc1ccccc1-c1noc(-c2cc(OC)c(OC)c(OC)c2)n1,-24%
8,COc1cc(/C=C(/C(=O)c2cccs2)c2nc3ccccc3[nH]2)cc(OC)c1O,98.8% (active)
9,CCCCS(=O)(=O)/C=C/[C@H]1[C@H](S(=O)(=O)CCCC)[C@H]2C=C[C@@H]1C2,-23.6%
10,O=S(=O)(Nc1ccc2c(c1)CCC2)c1cccs1,11.6%
11,Nc1ccc(-c2nc3cc([N+](=O)[O-])ccc3o2)cc1,-15.4%
12,COC(=O)C1C2C=CC3(CN(CCc4ccccc4)C(=O)C13)O2 (stereo unspecified),-14.5%
13,Cc1csc2c(NC3CCN(Cc4ccccc4)CC3)ncnc12,5%
14,CN1CCCN(C(=O)/C=C/c2ccc(F)cc2)CC1,-22.5%
15,COc1ccc(CC(=O)Nc2ccc(OC)nc2)cc1,-29.9%
16,NC(=O)CC(NC(=O)Cc1ccc(Cl)cc1)c1ccc(NC2CCCCC2)c([N+](=O)[O-])c1 (stereo unspecified),-4.6%
17,O=C(NC1CCN(S(=O)(=O)c2cccc(F)c2)CC1)c1ccc(F)cc1,-9.7%
18,CC(Nc1nc(-c2ccccc2F)nc2ccccc12)c1ccccc1 (stereo unspecified),-6.1%
19,COC(=O)CCC(=O)NNC(=O)C1CC1(c1ccccc1)c1ccccc1 (stereo unspecified),0.4%
20,CCCCn1c(SCC(=O)Nc2cc(C(F)(F)F)ccc2Cl)nnc1C(CC)N(C)C (stereo unspecified),-47.6%
21,CCOC(=O)C(=Cc1c[nH]c2ccc(S(=O)(=O)N(C)C)cc12)C(=O)OCC,43.9% (active)
22,CN1C=CC(=C2C(=O)c3ccccc3C2=O)C=C1,-58.3%
23,O=C(Nc1ccc(N2CCN(C(=O)c3ccccc3)CC2)cc1)c1ccc2c(c1)OCCO2,31.2%
24,Cc1ccc(C(=O)N2CCOCC2)cc1S(=O)(=O)N1CCCCC1,-11.7%

row,Structure (SMILES),inhibition
1,Cc1onc(-c2ccccc2Cl)c1C(=O)N/N=C(\N)COc1ccc(Cl)cc1,8.6%
2,CC(NC(=O)C1CC=CCC1C(=O)O)C1CC2CCC1C2 (stereo unspecified),-30.7%
3,O=C(NCCc1ccc(Cl)cc1)c1ccc2nccnc2c1,-33.2%
4,COc1ccc(COc2cc(-c3cccc(OC)c3)nc3ccc(NC(=O)c4ccc(OC)cc4)cc23)cc1,41.3%
5,Oc1[nH]c(=S)sc1/C=C1\C(c2ccccc2)=Nc2ccccc21,72.5% (active)
6,Cc1ccc(Nc2nc(N)nc(CSc3nccn3C)n2)c(C)c1,-29.9%
7,Cc1ccccc1CC(=O)N1CC(C)OC(C)C1 (stereo unspecified),-15.5%
8,Cc1cc(NC(=O)/C=C/C(=O)N(c2ccccc2C)C(C(=O)NC2CCCC2)c2ccc(F)cc2)no1 (stereo unspecified),30.5%
9,CC(=O)c1cnc(Oc2cc(Cl)ccc2Cl)nc1C,-14.2%
10,CCCc1cc(C(=O)Nc2cc(C)nn2-c2ccccc2)no1,9.1%
11,O=C(OCC(=O)c1cccs1)c1ccccc1,2.3%
12,CC1OC2(C)OC(=N)C1(C#N)C(C#N)(C#N)C2c1ccccc1 (stereo unspecified),-6.3%
13,CC(=O)c1cc2c(cc1NC(=O)CCCC(=O)O)OCO2,-9.2%
14,CC(C)(C)c1ccc(Cn2c(=O)cnc3ccccc32)cc1,48.9% (active)
15,O=C(NC1CCCCC1)c1ccc(S(=O)(=O)c2ccccc2)cc1,18%
16,COc1ccc(COc2cc(-c3cccc(OC)c3)nc3ccc(NC(=O)c4ccccc4)cc23)cc1,48.6%
17,CCOC(=O)N1CCN(c2cc(=O)n(Cc3ccc(F)cc3)c(=O)[nH]2)CC1,-37.3%
18,CCOC(=O)c1nnn(CC(=O)NC(=O)Nc2ccccc2)c1C(=O)OCC,-7.4%
19,Cc1ccc(NC(=O)C(=Cc2ccc(C(=O)O)cc2)C(=O)Nc2ccc(C)cc2C)c(C)c1,9.9%
20,Cc1ccc(NC(=O)CCc2nc3ccccc3s2)c(O)c1,43% (active)
21,CCCc1cc(=O)n2[nH]c(NC(=O)c3ccco3)nc2n1,1.1%
22,O=c1[nH]c(CCl)nc2cc(-c3ccc(Cl)cc3)sc12,92.6% (active)
23,COc1ccc(C(=O)NNC2=Nc3cccc4cccc2c34)cc1,11.1%
24,Fc1cccc(/C=N/Nc2ccc3ccccc3n2)c1,2.4%
